# Rows were chosen to be rich in hits. Some 0.78% of all compounds tested hit in one or more screens of this group.
# SRC1 inh – inhibitors of human steroid receptor coactivator 1 (SRC1); Q15788; 360,000 compounds, 0.12% hits; inhibition, % at 3.6 µM; HEK293 GAL4-SRC1 luciferase reporter, luminescence;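 active = inhibition above the campaign mean plus 3 SD, with each screening campaign given its own cutoff, cut at about 60% in these data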;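 also: 0% = DMSO treated cells and 100% = gossypol at 36 µM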
# NR5A2 inv ag – inverse agonists of human LRH-1 (NR5A2); HEK293T StAR-luciferase reporter, LRH-1 transfected, 24 h; O00482; 360,000 compounds, 0.13% hits; inhibition, % at 3.6 µM;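 active = inhibition above the mean inhibition of all tested compounds plus 3 SD, cut at about 73% in these data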;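 also: 0% = DMSO wells and 100% = reporter-only cells lacking LRH-1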
# NCOA3 inh – inhibitors of human steroid receptor coactivator 3 (SRC3); AID 588352; 360,000 compounds, 0.17% hits; HEK293 GAL4-SRC3 luciferase reporter, luminescence; Q9Y6Q9; inhibition, % at 3.6 µM;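 active = inhibition above a per-campaign cutoff, the mean of all compounds plus 3 SD, cut at about 60% in these data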;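 also: 0% = DMSO-treated cells and 100% = gossypol-treated cells at 36 µM; higher means less SRC3-driven luciferase light from the GAL4 reporter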
# EBV LMP1 NFkB – inhibitors of Epstein-Barr LMP1-induced NF-kappaB reporter. LMP1-induced NF-kappaB luciferase reporter cells, luminescence. inhibition, % at 12.5 µM. 350,000 compounds, 0.69% hits. AID 504558; in the data active = inhibition above about 41%; inconclusive = no clear call, values can overlap the other calls;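 also: 0% = neutral control wells and 100% = reference inhibitor control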
# SRC2 inh – inhibits human steroid receptor coactivator 2; Q15596; HEK293 GAL4-SRC2 luciferase reporter, luminescence; inhibition, % at 9 µM; AID 651957; 370,000 compounds, 0.17% hits;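 active = inhibition above the mean inhibition of all tested compounds plus 3 SD, set per campaign, cut at about 52% in these data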;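 also: 0% = DMSO treated cells and 100% = cells given Gossypol at 36 µM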
# Target sequence (Q15596 whole entry, looked up, the tested form may be a part): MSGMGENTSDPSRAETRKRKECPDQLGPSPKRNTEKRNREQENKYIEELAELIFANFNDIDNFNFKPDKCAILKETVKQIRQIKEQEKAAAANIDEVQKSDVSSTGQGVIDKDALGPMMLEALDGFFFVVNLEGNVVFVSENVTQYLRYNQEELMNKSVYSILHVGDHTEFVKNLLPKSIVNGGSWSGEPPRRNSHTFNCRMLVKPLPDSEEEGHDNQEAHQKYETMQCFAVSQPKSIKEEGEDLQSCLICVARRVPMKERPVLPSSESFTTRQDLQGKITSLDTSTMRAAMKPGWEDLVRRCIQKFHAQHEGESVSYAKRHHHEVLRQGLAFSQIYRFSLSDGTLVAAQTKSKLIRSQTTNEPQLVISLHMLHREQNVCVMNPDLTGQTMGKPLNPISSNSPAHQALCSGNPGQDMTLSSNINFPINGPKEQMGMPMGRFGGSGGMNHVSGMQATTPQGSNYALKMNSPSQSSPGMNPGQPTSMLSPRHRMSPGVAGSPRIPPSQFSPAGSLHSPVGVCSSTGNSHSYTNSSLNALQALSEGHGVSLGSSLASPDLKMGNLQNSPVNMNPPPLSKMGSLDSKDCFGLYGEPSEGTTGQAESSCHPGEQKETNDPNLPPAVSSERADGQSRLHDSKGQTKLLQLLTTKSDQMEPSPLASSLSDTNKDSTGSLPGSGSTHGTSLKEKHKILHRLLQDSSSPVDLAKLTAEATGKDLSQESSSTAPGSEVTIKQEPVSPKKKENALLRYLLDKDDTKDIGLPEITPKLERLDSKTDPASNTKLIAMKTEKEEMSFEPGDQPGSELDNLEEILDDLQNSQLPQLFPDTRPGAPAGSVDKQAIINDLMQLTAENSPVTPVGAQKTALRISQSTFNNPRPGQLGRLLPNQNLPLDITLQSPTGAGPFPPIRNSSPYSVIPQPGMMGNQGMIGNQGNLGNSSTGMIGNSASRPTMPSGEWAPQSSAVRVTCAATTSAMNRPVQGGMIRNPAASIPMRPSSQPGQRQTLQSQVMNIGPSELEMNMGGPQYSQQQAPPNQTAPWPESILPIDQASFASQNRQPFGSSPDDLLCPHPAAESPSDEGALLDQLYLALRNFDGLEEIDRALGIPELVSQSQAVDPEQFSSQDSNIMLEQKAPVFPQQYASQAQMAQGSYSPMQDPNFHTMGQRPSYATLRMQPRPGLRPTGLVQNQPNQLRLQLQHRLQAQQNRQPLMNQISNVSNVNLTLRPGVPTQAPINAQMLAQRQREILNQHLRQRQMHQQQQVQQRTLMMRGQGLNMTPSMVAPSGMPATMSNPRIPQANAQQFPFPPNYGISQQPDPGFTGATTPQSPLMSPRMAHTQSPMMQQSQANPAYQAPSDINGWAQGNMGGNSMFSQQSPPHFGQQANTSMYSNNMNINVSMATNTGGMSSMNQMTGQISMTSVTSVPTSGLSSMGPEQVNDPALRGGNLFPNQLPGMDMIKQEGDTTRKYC
# Starred values were filed as active, the others as inactive; ? = inconclusive; / = not tested or not shown; ! = not confirmed by another sample.
SMILES,SRC1 inh,NR5A2 inv ag,NCOA3 inh,EBV LMP1 NFkB,SRC2 inh
Cn1cccc1CNCCc1ccccc1F,-7,13,7,-9,-22
O=NN(CCF)C(=O)NC1CCC(=O)NC1=O (stereo unspecified),/,-10,/,/,-11
C[N+](C)(C)CC#CCOC(=O)Nc1cccc(Cl)c1,-2,16,11,82*,-4
C[C@]12CC[C@@H](O)CC1=CCC1C2CC[C@@]2(C)C1CC[C@@H]2O (stereo partly specified),-5,-26,0,7,0
CC[C@H]1CN2CCC1C[C@@H]2[C@@H](O)c1ccnc2ccc(OC)cc12 (stereo partly specified),-6,-1,4,-2,-11
C[C@H]1CN([C@@H](C)CO)C(=O)CCCn2nncc2CO[C@H]1CN(C)C(=O)Oc1ccc2ccccc2c1,15,4,0,4,10
COC(=O)C1=C(c2ccc(F)cc2OCc2ccccc2)C[C@@H]2CC[C@H]1N2C(=O)NC(C)C,-5,-6,-16,49*,11
CN1[C@@H]2CC[C@H]1CC(OC(=O)C1C=Nc3ccccc31)C2 (stereo partly specified),14,21,6,82*,-1
CC(C)(C)OC(=O)NCCCCC(N)[P+](=O)O (stereo unspecified),/,/,/,/,14
C[C@@H]1O[C@@H](O[C@@H]2C=C3CC[C@@H]4C(CC[C@]5(C)[C@@H](c6ccc(=O)oc6)CC[C@]45O)[C@@]3(C)CC2)[C@H](O)[C@H](O)[C@H]1O (stereo partly specified),93*,100*,91*,82*,58*
O=P1(N(CCCl)CCCl)NCCCO1 (stereo unspecified),1,3,10,85*,3
O=C(Nc1cccc(Cl)c1)N1C[C@H]2C[C@@H](C1)c1cccc(=O)n1C2,-5,3,6,-1,1
C=C(C=O)CC1CC(O)[C@]2(C)OC3CC4OC5C[C@]6(C)O[C@]7(C)CCC8OC9C[C@]%10(C)OC%11C(C)=CC(=O)OC%11CC%10OC9C[C@@H](C)C8OC7CC6O[C@]5(C)CC5OC5C4OC3CC2O1 (stereo partly specified),-23,-27,-34,74*,/
Cc1cccc(Cn2cc(C=O)c3ccccc32)c1,13,28,17,51*,30
COP(=O)(C(=O)Nc1ccccc1)C(CC(C)C)NC(=O)OCc1ccccc1 (stereo unspecified),/,/,/,/,5
COC12C(COC(N)=O)C3=C(C(=O)C(C)=C(N)C3=O)N1CC1C2N1C (stereo unspecified),-7,-22,24,63*,-8
CCN(CC)S(=O)(=O)c1ccc(NN=C(C#N)C#N)cc1,8,-19,16,32,29
CC(=O)OC1C(O)C(C)OC(OC2C(OC(=O)C3CCC4C(C3)OC3(CC(OC(=O)/C=C/c5ccccc5)C(C)CO3)C43CO3)OC(C)C(O)C2OC(C)=O)C1O (stereo unspecified),96*,99*,95*,85*,72*
O=C1NCN(c2ccccc2)C12CCN(C(CCc1ccccc1)c1nnnn1C1CCCC1)CC2 (stereo unspecified),-10,-32,9,/,22
CC1=C(N2CC2)C(=O)C(CO)=C(N2CC2)C1=O,52,22,58,89*,14
O=[N+]([O-])c1ccc(CN2CC=C(c3ccccc3)CC2)cc1,0,11,11,43*,/
COC(=O)C(Cc1ccc(N(CCCl)CCCl)cc1)N=Cc1ccccc1O (stereo unspecified),-4,6,11,73*,7
N#Cc1ccc(Cn2cc(C=O)c3ccccc32)cc1,7,45,-16,3,-1
COC(=O)C1C2CC[C@@H](CC1OC(=O)c1ccccc1)N2 (stereo partly specified),20,14,10,90*,/
CC(=NNC(=S)N1CC2CCC(CC2)C1)c1nccs1,25,31,25,73*,-13
SMILES,SRC1 inh,NR5A2 inv ag,NCOA3 inh,EBV LMP1 NFkB,SRC2 inh
NC(Cc1ccccc1Cl)c1nn[nH]n1 (stereo unspecified),3,14,-14,-3,-39
COc1ccc(-n2nnnc2C(c2ccccc2OC(F)(F)F)N2CCC3(CC2)C(=O)NCN3c2ccccc2)cc1 (stereo unspecified),10,-2,11,/,-8
COC1=C(C)C(=O)C2=C(C1=O)C(CO)N1C(C#N)C3CC4C(C1C2N1CCOC41)N3C (stereo unspecified),76*,63,83*,86*,56*
CC12CC[C@H]3[C@@H](CCC4(O)C[C@H](O)CCC34/C=N/NC(=O)c3ccc(O)cc3)C1(O)CCC2C1=CC(=O)OC1 (stereo partly specified),-59,-37,7,-6,3
CCn1nc(/C=C/c2ccccc2)nc2c(=O)n(C)c(=O)nc1-2,-17,-50,57,72*,13
CC12CCC(=O)C=C1CC(N1CC1)C1C2CCC2(C)C(O)CCC12 (stereo unspecified),9,-12,-17,-3,-2
O=C(NN=Cc1ccc(N(CCCl)CCCl)cc1Cl)c1cccnc1,-14,-9,-9,78*,8
C=CCN1CC[C@]23c4c5ccc(O)c4OC2[C@H](O)CC[C@@]3(O)[C@H]1C5 (stereo partly specified),-28,-4,6,8,16
COC(COC(N)=O)C1=C(N2CC2)C(=O)C(C)=C(N2CC2)C1=O (stereo unspecified),14,11,14,-6,-16
N#CC1c2ccccc2-n2nncc2CN1C(=O)c1ccc([N+](=O)[O-])o1 (stereo unspecified),/,/,/,/,3
COC(=O)C1=C(c2ccc(OCc3ccccc3)cc2)C[C@@H]2CC[C@H]1N2C(=O)NC1CCN(Cc2ccccc2)CC1,-12,-22,31,-1,/
CN(C)c1ccc(CN2CC=C(c3ccc(F)cc3)CC2)cc1,9,-1,19,-4,-6
